Only some compounds are listed: those with a hit (about 1.1% of all), similar ones and a draw of the others.
SARS PLpro yeast-1 – inhibitors of SARS-CoV papain-like protease in yeast; S. cerevisiae expressing SARS-CoV PLpro, growth rescue; Potency, µM (doses to about 32.9 µM), without a hit: top-dose activity, positive = growth rescue, actives largely listed as activators; 330,000 compounds, 0.19% hits; AID 485353; calls by dose curve; further: potency means the concentration at half of the fitted maximal effect; 0% is about no effect; nearly all actives have a fitted effect of over 55% in size
Giardia FBPA inh – inhibitors of Giardia lamblia fructose-1,6-bisphosphate aldolase; 290,000 compounds, 0.71% hits; purified Giardia FBPA; Potency, µM (doses to about 59.6 µM), inactives show at the top dose activity, negative = inhibition, actives largely listed as inhibitors; A8B2U2; AID 2451; further: potency means the concentration at half of the fitted maximal effect; on the % scale 0 is the no-effect control and ±100 the full control effect; nearly all actives have a fitted effect of over 55% in size
Target sequence (A8B2U2 whole entry, looked up): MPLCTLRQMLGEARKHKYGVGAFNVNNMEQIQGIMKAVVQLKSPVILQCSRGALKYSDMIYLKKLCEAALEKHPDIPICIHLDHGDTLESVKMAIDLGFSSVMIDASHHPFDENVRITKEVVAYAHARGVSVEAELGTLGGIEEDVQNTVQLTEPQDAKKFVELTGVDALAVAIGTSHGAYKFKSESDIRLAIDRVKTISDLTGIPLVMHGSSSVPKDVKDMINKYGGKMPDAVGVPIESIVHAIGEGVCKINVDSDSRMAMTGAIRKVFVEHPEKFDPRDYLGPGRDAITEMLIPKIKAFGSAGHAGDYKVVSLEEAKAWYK
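40 nM FBPA preincubated 10 min at RT with compound (up to 57.5 uM final), then substrate plus GAPDH/TPI/NAD/arsenate coupling and diaphorase/resazurin added. Fluorescence read after 20 min at RT, 525/598 nm.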
AmpC detergent – AmpC beta-lactamase inhibition with detergent present | AmpC hydrolysis of nitrocefin, absorbance 480 nm, 0.01% Triton | Potency, µM (top dose mostly 114 µM), for the others: at the top dose activity change, negative = inhibition, usual class: inhibitors | 370,000 compounds, 0.041% hits | AID 485294;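 further: potency means the concentration at half of the fitted maximal effect; 0% = no-compound wells and -100% = no-enzyme wells; nearly all actives have a fitted effect of over 25% in size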
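AmpC (5.3 nM in the dispensed reagent) in 20 mM phosphate pH 7.0 with 0.01% (detergent screen) or 0.0001% Triton X-100 was preincubated with compounds for 15 min at room temperature. Nitrocefin was then added from an 800 uM solution, and hydrolysis was followed at 480 nm.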
AmpC inh no detg – AmpC beta-lactamase inhibition without detergent; P00811; AmpC nitrocefin hydrolysis, absorbance 480 nm, 0.0001% Triton; Potency, µM (series often up to 57.1 µM), for the others: top-dose activity change, negative = inhibition, actives largely listed as inhibitors; 330,000 compounds, 0.52% hits; AID 485341;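 further: potency means the concentration at half of the fitted maximal effect; plate controls were no compound for no effect and no enzyme for full effect; nearly all actives have a fitted effect of over 20% in size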
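20 mM phosphate pH 7.0 + 0.01% (detergent screen) or 0.0001% Triton X-100; 5.3 nM AmpC reagent; cpd preinc 15 min RT; nitrocefin (800 uM stock) to start; A480 q20 s × 4 min; Activity was normalised to no-enzyme and no-compound control wells.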
SARS PLpro yeast-2 – Validates SARS-CoV PLpro inhibitor hits in yeast; shares compounds with SARS PLpro yeast-1; yeast expressing SARS-CoV PLpro, growth phenotype rescue; 1,000 compounds, 19% hits; calls only; call rule not given here
Numbers without * were called inactive; i = inactive; ? = inconclusive; · = no result given; + = active, no number; [ ] = dose if it differs, or a comment. Unless noted, the call rests on the fitted dose curve; in most records, active means well fitted curve in the direction sought with a large enough effect; inconclusive means small, poorly fitted or top-dose-only effect, or another doubt; inactive means no such curve, though single readings can be large; an effect the other way counts as inactive or inconclusive.

SMILES	SARS PLpro yeast-1	Giardia FBPA inh	AmpC detergent	AmpC inh no detg	SARS PLpro yeast-2
COc1ccc(C2=Nn3c(nnc3-c3cccc(OC)c3)SC2)cc1	·	4%	·	·	·
O=C(Nc1ccc2nc(-c3ccccc3)[nH]c2c1)c1ccco1	0%	-5%	3%	-24%	·
CC(=O)c1ccc(-c2cccc(C3C4C=CCCC4(C)C(=O)N3Cc3ccccc3)c2)cc1 (configuration not stated)	·	-3%	·	·	·
O=C(NC1CCCCC1)C(c1ccco1)N(Cc1cccnc1)C(=O)C1COc2ccccc2O1 (configuration not stated)	?	2%	5%	31%	i
O=C(CNC(=O)c1ccccc1Br)N/N=C/c1ccco1	0%	-1%	4%	-15%	·
NOCC(=O)O	?	-4%	-3%	-18%	i
CCC(C)NCCOCCOc1ccc(C)cc1OC (configuration not stated)	4%	-25%	-9%	-14%	·
CC(C)(C)c1nnc(N/N=C/c2cc(Br)ccc2O)n(N)c1=O	·	5%	7%	-32%	i
COc1cccc2cc(C(=O)Nc3ccc(CC(=O)O)cc3)c(=O)oc12	·	·	-1%	·	·
CCCCNC(=O)c1c(-c2ccccc2)c(-c2ccccc2)nn(C)c1=O	·	·	2%	·	·
C[C@@]12C=Cc3occc3[C@H]1CC[C@@]13C[C@@H](CC[C@H]12)[C@@](O)(CO)C3	·	0%	·	·	·
O=C(CSc1nnc(C2COc3ccccc3O2)o1)N1CCCCC1 (configuration not stated)	-2%	0%	-14%	0%	·
CCOc1ccccc1-c1c2cc(O)c(=O)cc-2oc2cc(O)c(O)cc12	11µM*	6.3µM*	?	-55%	+
C#CCCCO/N=C1/C[C@@H](O)[C@@H](O)[C@@H]2[C@@H]3C(=O)N(CC)C(=O)[C@H]3CC[C@H]12	·	-2%[12.9 µM]	·	·	·
CC(=O)N[C@@H](CCCNC(=N)N)C(=O)N[C@H](CC1CCCCC1)C(=O)N[C@@H]1CCC2SC[C@@H](C(=O)N[C@H](CCCNC(=N)N)C(=O)N[C@H](Cc3ccc(Cl)cc3)C(N)=O)N2C1=O (some centres not stated)	·	-1%	·	·	·
CC(C)OC(=O)c1cc2ccccc2oc1=O	?	5%	-9%	-6%	i
C=CCn1c(O)c(N=NC(=S)Nc2cccc(C)c2)c2ccccc21	?	-21%	?	10%	+
COc1ccc(C)cc1NC(=O)c1cc2ccccc2cc1OCC(=O)NCc1ccco1	3.5µM*	-3%	9%	-15%	+
COc1cccc(C(=O)Nc2nc(-c3ccccc3)c(-c3ccccc3)o2)c1	?	9%	?	-9%	+
CC(=O)NC(=S)Nc1ccc(NC(=S)NC(=O)c2cccs2)cc1	2%	·	-3%	10%	·
COc1ccc(Nc2nnc(-c3ccc(C)c(S(=O)(=O)N4CCOCC4)c3)c3ccccc23)cc1	·	·	9%	·	·
Cc1cc(OCC(=O)NC(C)(C)C)ccc1Cl	?	0%	-8%	-14%	i
CC(/C=C/C(=O)NO)=C\[C@@H](C)C(=O)c1ccc(N(C)C)cc1	·	3%	·	·	·
O=C(CSc1nnc(NC2CCCCC2)s1)Nc1ccc2c(c1)C(=O)c1ccccc1C2=O	1%	-8%	-3%	-37%	·
Cc1ccc2c(c1)c(=O)c(Br)c(C)n2Cc1ccccc1	?	0%	-4%	23%	i
SMILES	SARS PLpro yeast-1	Giardia FBPA inh	AmpC detergent	AmpC inh no detg	SARS PLpro yeast-2
CCOC(=O)C(C)S(=O)(=O)c1ccc(C(F)(F)F)cn1 (configuration not stated)	?	6%	-1%	-3%	i
O=C(COC(=O)c1ccccc1Cl)NC1CCCCCC1	-7%	·	·	2%	·
N#Cc1ccc(CS(=O)(=O)c2ccccc2)cc1	·	0%	·	·	·
Nc1c(N(CCC2=CCCCC2)C(=O)COc2ccc(F)cc2)c(=O)[nH]c(=O)n1Cc1ccccc1	18%	·	5%	-40%	·
O=C(CCNS(=O)(=O)c1ccc2c(c1)CCC(=O)N2)NCc1ccc2c(c1)OCO2	6%	-1%	-3%	-19%	·
CC1(C)CC(=O)c2cc(-c3nc(-c4ccccc4)cs3)c(=O)[nH]c2C1	·	·	17%	·	·
c1cc2c(cc1[C@H]1OC[C@H]3[C@@H]1CO[C@H]3c1ccc3c(c1)OCO3)OCO2	?	·	·	-21%	i
CC1(C)N=C(c2ccc(Cl)cc2)C(=O)N1	1%	6%	?	-8%	·
Cc1cc(C)nc(N2CCCC(C(=O)NCCc3ccc(F)cc3)C2)n1 (configuration not stated)	?	2%	?	-8%	+
Cc1ccc(C(=O)NC(=S)Nc2ccc(Oc3ccc(Cl)cc3)cc2)cc1	-8%	1%	-5%	-25%	·
CCc1nnc(NC(=O)c2ccc(S(=O)(=O)N(CC(C)C)CC(C)C)cc2)o1	?	?	-1%	-6%	+
COc1cc2c(C(=O)N3CCN(c4cccc(C)c4)C(C)C3)cn(CC(C)C)c(=O)c2cc1OC (configuration not stated)	·	·	5%	·	·
CCOc1ccc(OCCC(=O)N(CCCOC)c2c(N)n(Cc3ccccc3)c(=O)[nH]c2=O)cc1	?	·	?	44%	i
Cc1ccc(S(=O)(=O)NCCC(=O)NCc2ccc3c(c2)OCO3)cc1C	16µM*	1%	?	-32%	i
COc1ccc(C(=O)NCCS(=O)(=O)NCc2ccc3c(c2)OCO3)cc1	4%	·	?	-38%	·
O=C(/C=C1\NC2(CCCC2)Cc2ccccc21)C(=O)N/N=C/c1ccccc1O	7.9µM*	6%	?	-29%	+
COc1ccc2c3n([n+]([O-])c2c1)CCN=C3c1ccc(Cl)cc1	?	·	1%	-16%	i
Cc1ccccc1C(=O)NCc1nc2cccnc2n1Cc1ccccc1	·	·	7%	·	·
C[C@H](CO)N1C[C@H](C)[C@@H](CN(C)C(=O)Nc2ccccc2)Oc2c(NC(=O)NC3CCCCC3)cccc2C1=O	?	·	·	204%	i
Cc1nn(-c2ccccc2)c2nc(C3CC3)cc(C(=O)Nc3cccc(F)c3)c12	·	·	23%	·	·
CC(C)c1cccc(O)c(=O)c1	?	?	?	-7%	i
COc1ccc(CCCn2ncc3c2nc(N)n2nc(-c4ccco4)nc32)cc1	·	-4%	·	·	·
CCCCCCC(=O)Nc1nc(C)c(-c2csc(Nc3cc(OC)ccc3OC)n2)s1	?	1%	0%	-40%	i
CCN1CCc2c(sc(NC(=O)Nc3ccc(Cl)c(Cl)c3)c2C(N)=O)C1	?	-11%	-6%	46%	i
O=C(CCCCn1c(=O)c2ccccc2n(CC(=O)NC2CCCC2)c1=O)NC1CCCC1	-6%	8%	-3%	-10%	·
